Measured values: PubChem BioAssay AID2553 (Johns Hopkins Ion Channel Center, 2010)
About 3,300 (1.1%) of roughly 310,000 compounds were called active.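 The calls were made as follows: active = B-score under library mean minus 3 SD, initial fluorescence not abnormally high, positive integrated signal ratio; inactive = the rest.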 Shown is part of a subset that was picked to be rich in actives.

Each compound was assayed against Short transient receptor potential channel 6 (Mus musculus) (UniProt Q61143) (assay: mouse TRPC6 channel inhibitors, primary screen, cell-based, HEK293, membrane potential dye (AID 2553;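 as to B-score: B-score derived from integrated fluorescence ratio over the kinetic read; more negative B-score means stronger inhibition of depolarization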)). Conditions: ACh-evoked depolarization, at 10 µM; hits give low values.
Short transient receptor potential channel 6 (Mus musculus), sequence (Q61143 whole entry, looked up): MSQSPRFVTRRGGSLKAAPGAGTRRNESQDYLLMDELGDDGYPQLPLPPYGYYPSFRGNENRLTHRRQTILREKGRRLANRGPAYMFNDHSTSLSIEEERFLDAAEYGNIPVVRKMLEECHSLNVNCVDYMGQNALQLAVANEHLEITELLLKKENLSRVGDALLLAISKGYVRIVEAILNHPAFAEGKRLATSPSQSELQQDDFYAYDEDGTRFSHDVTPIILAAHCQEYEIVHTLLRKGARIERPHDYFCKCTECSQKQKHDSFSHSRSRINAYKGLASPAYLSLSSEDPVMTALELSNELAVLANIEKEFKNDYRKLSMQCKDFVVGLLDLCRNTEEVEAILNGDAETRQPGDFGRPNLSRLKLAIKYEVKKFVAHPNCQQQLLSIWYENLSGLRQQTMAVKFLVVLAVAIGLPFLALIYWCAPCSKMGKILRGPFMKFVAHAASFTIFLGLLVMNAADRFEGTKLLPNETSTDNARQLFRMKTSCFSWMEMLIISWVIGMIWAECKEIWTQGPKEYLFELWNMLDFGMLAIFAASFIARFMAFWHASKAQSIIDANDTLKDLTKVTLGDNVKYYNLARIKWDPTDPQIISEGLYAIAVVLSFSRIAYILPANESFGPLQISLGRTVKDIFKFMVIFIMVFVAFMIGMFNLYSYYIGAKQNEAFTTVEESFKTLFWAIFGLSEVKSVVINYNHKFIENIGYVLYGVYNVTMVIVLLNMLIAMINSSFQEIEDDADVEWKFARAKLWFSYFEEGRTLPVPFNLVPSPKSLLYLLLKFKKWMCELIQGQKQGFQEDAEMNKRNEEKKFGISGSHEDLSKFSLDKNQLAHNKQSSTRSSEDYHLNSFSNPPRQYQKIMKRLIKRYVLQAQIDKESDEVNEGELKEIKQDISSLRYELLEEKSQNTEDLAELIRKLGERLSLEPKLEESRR

Question: How did the B-score turn out when `CCCCCCCCCCCCn1ccc(=N)cc1` was run?
Answer: The B-score was -8.97 (active).

Question: For `c1ccc(CC2CCCCN2)cc1` (stereo not given), which B-score is on record?
Answer: Its B-score is “inactive”.

Question: For `CCN1CCN(c2ccc([N+](=O)[O-])cc2C#N)CC1`, which B-score is on record?
Answer: Its B-score is “inactive”.

Question: For `CCOc1cccc(=NC2CCCCC2)c2c(C)[nH]c(C)c12`, which B-score is on record?
Answer: The B-score was -8.34 (active).

Question: With `COCc1cc(OC(=O)N(C)C)nc(-c2ccc(C)c(Cl)c2)n1` as the compound, how does the B-score read?
Answer: Its B-score is “inactive”.

Question: With `COc1cccc(-c2nc3ccc(N4CCN(C)CC4)cc3[nH]2)c1` as the compound, how does the B-score read?
Answer: The B-score was -9.09 (active).

Question: For `COc1c(O)ccc2c1-c1c3c(cc4c1C(C2)N(C)CC4)OCO3` (stereo not given), which B-score is on record?
Answer: Its B-score is “inactive”.

Question: How did the B-score turn out when `CN1CCN(c2cc(N3CCNCC3)ccc2[N+](=O)[O-])CC1` was run?
Answer: Its B-score is -9.48 (active).

Question: How did the B-score turn out when `C[N+]12CN3CN(CN(C3)C1)C2` was run?
Answer: The B-score was “inactive”.

Question: With `Cc1nc2ccccn2c1P(=S)(N1CCCCC1)N1CCCCC1` as the compound, how does the B-score read?
Answer: The B-score was “inactive”.

Question: How did the B-score turn out when `N[C@@H](Cc1c[nH]c2ccccc12)c1nnc(SCc2c(F)cccc2Cl)o1` was run?
Answer: Its B-score is “inactive”.

Question: With `CC1=CC(=Cc2sc3ccccc3[n+]2C)C=C(C)O1` as the compound, how does the B-score read?
Answer: The B-score was -5.72 (active).

Question: Which B-score does the source give for `Cc1cccc(OP(=O)(Oc2cccc(C)c2)OC(c2ccccc2)C(F)(F)F)c1` (stereo not given) here?
Answer: Its B-score is “inactive”.

Question: With `CC1(C)Cc2c(C#N)c(N3CCNCC3)nc(-c3ccco3)c2CS1` as the compound, how does the B-score read?
Answer: Its B-score is -5.98 (active).

Question: Which B-score does the source give for `Cc1nc2ccc(N3CCN(C)CC3)cc2nc1C` here?
Answer: Its B-score is “inactive”.

Question: How did the B-score turn out when `CCCCCCN=C(CC)c1c(O)n(CCCC)c(=O)[nH]c1=O` was run?
Answer: Its B-score is “inactive”.

Question: With `O=c1[nH]c(O)c(C=Nc2cc(F)cc(F)c2)c(=O)[nH]1` as the compound, how does the B-score read?
Answer: The B-score was “inactive”.

Question: `N=c1ccccn1Cc1ccccc1` was tested. Which B-score did it give?
Answer: The B-score was “inactive”.

Question: Which B-score does the source give for `CCOP(=S)(OCC)C(O)CCCCCn1c(=O)c(F)cn(C2CCCO2)c1=O` (stereo not given) here?
Answer: The B-score was “inactive”.

Question: Which B-score does the source give for `Cc1nn(Cc2ccccc2Cl)c(Cl)c1C(=O)OC(C(=O)NC(N)=O)C(C)C` (stereo not given) here?
Answer: Its B-score is “inactive”.

Question: How did the B-score turn out when `CN1CCN(Cc2ccc(OC(F)(F)F)cc2)CC1` was run?
Answer: Its B-score is “inactive”.

Question: For `NCCc1c[nH]c2ccc(O)cc12`, which B-score is on record?
Answer: Its B-score is “inactive”.

Question: Which B-score does the source give for `COc1ccc(Br)cc1CNCCc1cccc(Cl)c1` here?
Answer: Its B-score is “inactive”.

Question: For `CC(Cc1ccccc1)NC=O` (stereo not given), which B-score is on record?
Answer: The B-score was “inactive”.

Question: Which B-score does the source give for `COc1ccccc1NC(=O)N1C[C@@H]2C[C@@H](C1)c1cccc(=O)n1C2` here?
Answer: The B-score was “inactive”.

Question: Which B-score does the source give for `CC1=C(C(=O)Nc2ccccc2)S(=O)(=O)CCO1` here?
Answer: The B-score was “inactive”.

Question: For `CCOP(=O)(OCC)C(NC(=O)c1ccc(C)cc1)C(Cl)(Cl)Cl` (stereo not given), which B-score is on record?
Answer: Its B-score is “inactive”.

Question: For `CC(C)(C)[C@]1(O)C[C@@H]2OC(=O)C[C@@]23C(=O)O[C@@H]2OC(=O)[C@H](O)[C@]213`, which B-score is on record?
Answer: The B-score was “inactive”.

Question: With `CC1=C2C(=O)C3C(CC=C4CC(OC5OC(O)C(O)C(O)C5CO)CCC43C)C2CCC12OC1CC(C)CNC1C2C` (stereo not given) as the compound, how does the B-score read?
Answer: The B-score was “inactive”.

Question: How did the B-score turn out when `c1ccc(C2NCc3ccccc3-n3cccc32)cc1` (stereo not given) was run?
Answer: The B-score was “inactive”.
